# The list is not random: actives were taken first. Their share in the collection is about 3.1%.
# PI4K2A block: qHTS for small molecular inhibitors of PI4K2A | activity change, negative = inhibition, % at 76.9 µM | AID 1346378, 2018 | purified PI4K2A, ADP-Glo luminescence, 1 h; active compounds read low | Phosphatidylinositol 4-kinase type 2-alpha (Homo sapiens), Q9BTU6 | 420,000 compounds, 0.13% hits; in the data active = activity change below about -50%; inconclusive = mostly about -30% to -49%;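 also: -100% = wells without enzyme as full effect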
#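 Compounds are screened against recombinant PI4K2A using PI as substrate and ATP, the latter dispensed at 300 microM. Reactions run one hour at ambient temperature before ADP-Glo detection; full inhibition defined by wells lacking enzyme.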
# KAT2A inh: qHTS Assay for Inhibitors of GCN5L2. AID 504327, 2011. Potency, µM (series often up to 58.9 µM), inactives show at the top dose activity change, negative = inhibition, actives largely listed as inhibitors. 390,000 compounds, 0.21% hits. Histone acetyltransferase KAT2A (Homo sapiens), Q92830. GCN5L2 HAT assay, ThioGlo1 CoA-SH fluorescence; also: potency is read from the fitted curve at half-maximal effect
#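 qHTS, 1536-well. 20nM enzyme, pH 7.5 HEPES/EDTA/Tween-20 buffer; 15 min compound preinc., RT. Start: 75uM H3(1-25), 70uM AcCoA, 50uM ThioGlo1. Read Ex340/Em540 at t=0 (autofluorescence flag) and t=20 min.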
# GLS inh: qHTS for Inhibitors of Glutaminase (GLS). Glutaminase kidney isoform, mitochondrial (Homo sapiens), O94925. GLS enzymatic activity, qHTS titration. Potency, µM (top dose mostly 45.5 µM), for the others: at the highest dose activity change, negative = inhibition, hits mostly inhibitors. 410,000 compounds, 0.21% hits. AID 624170, 2012; also: potency is read from the fitted curve at half-maximal effect
# Target sequence (O94925 whole entry, looked up, canonical isoform): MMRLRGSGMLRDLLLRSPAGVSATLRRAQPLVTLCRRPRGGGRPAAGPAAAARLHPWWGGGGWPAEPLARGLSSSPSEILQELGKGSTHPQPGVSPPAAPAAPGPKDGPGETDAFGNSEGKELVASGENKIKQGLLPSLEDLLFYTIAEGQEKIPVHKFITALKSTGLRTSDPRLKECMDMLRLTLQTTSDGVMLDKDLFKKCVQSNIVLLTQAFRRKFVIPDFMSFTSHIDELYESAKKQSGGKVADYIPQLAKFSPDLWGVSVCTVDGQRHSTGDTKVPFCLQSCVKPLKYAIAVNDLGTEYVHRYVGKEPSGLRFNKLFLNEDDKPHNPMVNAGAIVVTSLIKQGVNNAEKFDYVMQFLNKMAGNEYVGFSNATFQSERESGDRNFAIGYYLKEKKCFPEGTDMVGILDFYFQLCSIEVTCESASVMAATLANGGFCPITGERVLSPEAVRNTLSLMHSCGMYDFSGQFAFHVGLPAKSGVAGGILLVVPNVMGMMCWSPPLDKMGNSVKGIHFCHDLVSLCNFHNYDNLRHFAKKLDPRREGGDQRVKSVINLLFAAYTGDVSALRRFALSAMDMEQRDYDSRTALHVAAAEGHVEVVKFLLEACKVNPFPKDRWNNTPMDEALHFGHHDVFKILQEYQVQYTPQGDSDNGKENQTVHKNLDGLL
#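 Two-point fluorescence kinetic (t0, 30 min RT) for hKGA; glutamate detected via glutamate oxidase–HRP–Amplex Red. Substrate: 1 mM L-glutamine solution; buffer 45 mM KH2PO4, pH 8.2.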
# VDR inhibitor: Inhibitors of the vitamin D receptor (VDR): qHTS. Vitamin D3 receptor (Homo sapiens), P11473. VDR-SRC2-3 peptide fluorescence polarization, 2 h. Potency, µM, without a hit: max response, negative = inhibition, actives largely listed as inhibitors. 400,000 compounds, 0.93% hits. AID 504847, 2011; also: potency is read from the fitted curve at half-maximal effect
#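 Inhibition of the VDR/SRC2-3 peptide interaction is quantified by fluorescence polarization. Compounds (23 nl, pintool) incubate with the reagents for 2 hours at ambient room temperature.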
# PLK1 PBD block: qHTS for Inhibitors of PLK1-PDB (polo-like kinase 1 - polo-box domain): Primary Screen; Serine/threonine-protein kinase PLK1 (Homo sapiens), P53350; Plk1 PBD binding of FITC phosphopeptide, fluorescence polarization; Potency, µM, inactives show max response, negative = inhibition, most hits filed as inhibitors; 360,000 compounds, 2.8% hits; also: potency is read from the fitted curve at half-maximal effect; series mostly up to about 57 µM; nearly all actives have a fitted effect of over 65% in size
# An asterisk follows results filed as active; ? = inconclusive; · = no result given; ! = a repeat was not active. Unless noted, calls follow the shape of the dose curve; as a rule, active = well fitted curve in the direction sought with a large enough effect; inconclusive = small, poorly fitted or top-dose-only effect, or another doubt; inactive = no such curve, though single readings can be large; an effect the other way counts as inactive or inconclusive. Unless noted, % is scaled to controls: 0 for no effect and ±100 for the full control effect.
SMILES,PI4K2A block,KAT2A inh,GLS inh,VDR inhibitor,PLK1 PBD block
N/C(=N\OC(=O)CCCc1ccccc1)c1ccccn1,2.5,-3.1%,-0.4%,-5.5%,-6.6%
O=C1c2cccc3c(N4CCCCC4)ccc(c23)C(=O)N1CCO,-2.4,0.2%,13.9%,-10.8%,13.7%
COc1cc(C(=O)NCCc2cn3ccccc3n2)cc(OC)c1OC,-8.4,-23.5%,-0.2%,-1.7%,-7.6%
COc1ccc2c(C)c(CC(=O)N3CCN(C(=O)C4COc5ccccc5O4)CC3)c(=O)oc2c1C (stereo unspecified),7.3,-7.6%,-6.2%,?,3.36µM*
Cc1ccc(S(=O)(=O)Cc2nc(-c3ccc(C(=O)NCc4ccccc4F)cc3)oc2C)cc1,·,25.1µM*,·,7.8%,·
O=C(O)c1ccc(Nc2cc(Cl)c3nonc3c2[N+](=O)[O-])cc1,?,-14.2%,-7.3%,20µM*,4.74µM*
COc1cc(/C=N/Nc2nc3ccccc3s2)cc([N+](=O)[O-])c1O,-5.3,-20.8%,?,-11.5%,-28.9%
CN1C(=O)NC(c2ccc(O)cc2)C2=C1CN(c1ccc(O)cc1)C2=O (stereo unspecified),-12.0,-4.4%,-1.0%,-4.2%,0.3%
CCOC(=O)N1CCN(CCC(=O)c2ccc(Br)cc2)CC1,22.5,-0.7%,-9.8%,17.8µM*,0.67µM*
C/C(=N/OC(=O)c1ccc(C)cc1)c1cccs1,-79.9*,6.8%,-15.8%,-0.3%,-7.8%
Cc1cc(NS(=O)(=O)c2ccc(NC(NC(=O)C(C(F)(F)F)C(F)(F)F)(C(F)(F)F)C(F)(F)F)cc2)no1,-4.6,1.0%,13.8%,?,5.97µM*
COc1cc(OC)cc(C(=O)NC2CCN(CC(=O)Nc3cccc4ccccc34)CC2)c1,-9.7,4.0%,-1.3%,14.9%,-4.2%
C=Cc1ccc(CN2CCCN(Cc3ccc(Cl)cc3)S2(=O)=O)cc1,-3.7,0.0%,-12.9%,?,15µM*
CCOc1ccc(NC(=O)CN2C(=O)COc3ccc(S(=O)(=O)N4CCCCC4)cc32)cc1,9.2,-10.5%,-3.6%,-9.6%,26.7µM*
O=C(CCN1CCC2CCC(C2)C1)c1ccccc1 (stereo unspecified),8.6,·,0.8%,70.8µM*,13.4µM*
CCOC(=O)c1cc(-c2ccc(OC)cc2)n(CCC(=O)Nc2ccc(OC)cc2OC)c1C,-7.5,-2.6%,-3.4%,-4.0%,·
COc1ccc(C)cc1-n1cnc2cc(C(=O)NC3CCCCCC3)ccc21,2.8,1.8%,-3.8%,8.0%,·
Cn1nc(C(F)(F)F)c(/C=N/OC(=O)c2ccccc2)c1Sc1ccc(Cl)cc1,2.6,-19.6%,-1.3%,89.1µM*,-5.4%
Cc1cccc(-n2nc(C)c3c(C(=O)O)cc(-c4cccs4)nc32)c1,-3.0,-5.4%,-26.8%,-6.9%,?
Oc1ccc(Cl)cc1C1C=C(c2ccc3c(c2)OCO3)NC(c2ccc(Br)cc2)N1 (stereo unspecified),·,·,·,0.8%,·
COc1ccc([C@H]2CC(=O)C=C(c3cccc(C(F)(F)F)c3)C2)cc1,0.0,-16.9%,-6.5%,?,26.7µM*
Cc1ccc(C(=O)Nc2sc(C)c(C)c2C(=O)c2ccccc2)cc1,-1.8,1.8%,-18.8%,44.7µM*,2.99µM*
C[C@@H]1/C=C/CC(=O)N2[C@H](CC(=O)N[C@@H]1c1ccccc1)C[C@@H](C)[C@H]2c1ccccc1,4.8,·,·,·,·
Cc1ccc(NNC(N)=S)cc1Cl,-11.3,1.8%,21.0%,79.4µM*,-21.6%
O=C(O)CNC(=O)CC1S/C(=N/N=C/c2ccccc2O)NC1=O (stereo unspecified),4.9,-5.0%,-16.8%,?,23.8µM*
SMILES,PI4K2A block,KAT2A inh,GLS inh,VDR inhibitor,PLK1 PBD block
CCOc1cc(-c2nn3cnnc3s2)cc(OCC)c1OCC,-10.5,-7.4%,?,?,3.77µM*
Cc1cccc(N2CCN(C(=O)c3ccc4c(c3)NC(=O)C(CSCc3cccc(F)c3)N4)CC2C)c1 (stereo unspecified),3.1,14.1µM*,3.7%,?,?
COC(=O)c1ccc(S(=O)(=O)N2CCC(NC(=O)Cc3ccccc3)CC2)cc1,-1.8,·,·,·,·
CCc1cc(=O)n2c([nH]c3ccccc32)c1C#N,-10.0,-1.8%,28.2%,3.9%,-0.9%
CCc1[nH]c(=O)[nH]c1C(C)S(=O)(=O)c1ccc(C)cc1 (stereo unspecified),-8.0,1.5%,-5.7%,-13.7%,11.9µM*
Cc1cc(C(=O)CSc2nnnn2-c2ccccc2)c(C)n1CCc1ccccc1,-6.9,-4.3%,10.2%,-6.7%,3.4%
CCCCC(=O)NC(=S)NNS(=O)(=O)c1ccccc1,-1.3,-6.1%,2.8%,?,11.9µM*
C=CCOC(=O)N[C@H](c1ccc(-c2ccccc2)cc1)[C@H](C)/C=C/CC(=O)OC,2.8,·,·,·,·
CN(C)C(=O)Nc1ccccc1,11.9,10.1%,0.8%,7.3%,-2.6%
Cn1c(=O)cc(SCC(=O)NCCC2=CCCCC2)c2ccc(Cl)cc21,-2.4,-9.2%,-1.8%,-13.5%,-10.3%
OC(c1ccccc1)(c1ccccc1)C1CCN(CCCOc2ccc(OC(F)(F)F)cc2)CC1,-1.7,·,·,·,·
Cc1ccc(-c2nnnn2-c2ccc(C)cc2)cc1,3.6,-2.2%,0.0%,?,16.8µM*
COC(=O)c1cccc(Cn2ccc3ccc(-c4ccc5ccn(C(=O)c6ccccc6OC)c5c4)cc32)c1,-1.8,·,·,·,·
COc1ccc(-c2nnc(SCC(=O)Nc3ccc(S(=O)(=O)Nc4cc(C)nc(C)n4)cc3)n2-c2ccc(OC)cc2)cc1,-1.1,·,·,·,·
COC(=O)C1=C(C)NC(C)=C(C(=O)OC(C)(C)CN(C)CCC(c2ccccc2)c2ccccc2)C1c1cccc([N+](=O)[O-])c1 (stereo unspecified),3.3,-23.3%,17.4%,3.8%,·
Cc1ccccc1Oc1nc2ccccn2c(=O)c1/C=C(\C#N)C(=O)Nc1c(C)n(C)n(-c2ccccc2)c1=O,-16.2,0.3%,-2.1%,?,-5.7%
Nn1cnnc1N/N=C/c1ccc(F)cc1,?,-1.3%,20.4%,-26.4%,-3.3%
CCOC(=O)Nc1sc2c(c1C(N)=O)CCC(C)C2 (stereo unspecified),-1.9,-4.3%,-0.1%,7.5%,-13.3%
COC(=O)[C@]12C[C@H](CC(=O)NCCCCc3ccccc3)C(=O)N(Cc3ccc(Cl)cc3Cl)C1=C[C@H](COCc1ccccc1)O[C@@H]2C,-2.8,·,·,·,·
CCOc1ccc(C2C(C(=O)c3ccc(C)o3)=C(O)C(=O)N2c2cc(C)on2)cc1OC (stereo unspecified),3.8,-11.8%,8.6%,-6.1%,-8.3%
CC(C1CC1)N(Cc1ccccc1)C(=S)Nc1cccc(C(F)(F)F)c1 (stereo unspecified),2.9,-4.8%,56.1%,-18.9%,29.9µM*
O=C(NCCCN1CCOCC1)c1sc2cc([N+](=O)[O-])ccc2c1Cl,1.9,?,0.0%,?,1.06µM*
CCOC(=O)C1Nc2ccccc2C2C(O)C(O)CC12 (stereo unspecified),-19.0,·,-8.8%,-21.2%,37.7µM*
COc1ccc(C2=CC3=C(Br)C(=O)C(C)(OC(=O)c4ccco4)C(=O)C3=CO2)cc1 (stereo unspecified),?,19.9%,-13.7%,79.4µM*,9.47µM*

# Compound activity (PubChem)
